Results on 25 compounds are retold here after PubChem BioAssay.

Measured potencies and affinities stand elsewhere. Inconclusive results are not listed. Calls of active or inactive are those of the source.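 Rule for the calls: active = signal-lowering compounds whose fitted half-maximal concentration is at or below twice the top tested dose in every run; inconclusive = runs disagree, flat 30 to 70% inhibition, or poor curve fit; inactive = the rest.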

The nature of this experiment: CMV-driven luciferase expression suppression in HEK293 – cell-based, luminescence, dry powder, counter-screen for Pax8 inhibitor project, dose response (AID 743020).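 Note: HEK293 cells stably expressing the CMV luciferase reporter.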 The conditions noted are these: HEK293 CMV-luciferase reporter, SteadyGlo luminescence, 24 h; series mostly up to 35 µM. On the technique in general: A counterscreen serves to expose hits that act by an unwanted route or on another target.
As to `C[C@@H]1CCCCO[C@H](CN(C)C(=O)Nc2ccc(C(F)(F)F)cc2)[C@H](C)CN([C@@H](C)CO)C(=O)c2cc(NS(=O)(=O)c3ccc(Cl)cc3)ccc2O1`, the compound was classed as inactive.

In the case of `C[C@H](O)C#Cc1cnc2c(c1)C(=O)N([C@H](C)CO)C[C@H](C)[C@H](CN(C)Cc1ccc(-c3ccccc3)cc1)O2`, the outcome was inactive.

With `Cc1ccc(S(=O)(=O)N(C)C[C@@H]2Oc3cc(C#Cc4ccncc4)ccc3S(=O)(=O)N([C@@H](C)CO)C[C@H]2C)cc1`, the outcome was inactive.

`O=C(C[C@@H]1C[C@H]2c3cc(NC(=O)C4CCOCC4)ccc3O[C@H]2[C@H](CO)O1)NCc1ccc(Oc2ccccc2)cc1`: the compound was called inactive.

In the case of `C[C@@H]1CCCCO[C@@H](CN(C)Cc2ccc(C(F)(F)F)cc2)[C@H](C)CN([C@H](C)CO)C(=O)c2cc(NS(=O)(=O)c3ccc(Cl)cc3)ccc2O1`, the result was inactive.

Turning to `Cc1ccc(S(=O)(=O)N(C)C[C@H]2OCCCC[C@@H](C)Oc3ccc(NS(=O)(=O)c4ccc(F)cc4)cc3C(=O)N([C@@H](C)CO)C[C@H]2C)cc1`, the outcome was inactive.

Regarding `C[C@@H]1CCCCO[C@H](CN(C)C(=O)Cc2ccccc2)[C@H](C)CN([C@@H](C)CO)C(=O)c2cc(NC(=O)Nc3ccc(C(F)(F)F)cc3)ccc2O1`, the call was inactive.

As to `Cc1ccc(S(=O)(=O)Nc2ccc3c(c2)C(=O)N([C@H](C)CO)C[C@H](C)[C@H](CN(C)C(=O)c2ccccc2)OCCCC[C@H](C)O3)cc1`, the call was inactive.

Consider `COc1ccc(S(=O)(=O)Nc2ccc3c(c2)CC(=O)N([C@H](C)CO)C[C@H](C)[C@@H](CN(C)Cc2ccc(-c4ccccc4)cc2)O3)cc1`, for which the compound was classed as inactive.

Regarding `C[C@@H]1CCCCO[C@H](CN(C)S(=O)(=O)c2ccc(Cl)cc2)[C@@H](C)CN([C@@H](C)CO)C(=O)c2cc(NC(=O)CCC(F)(F)F)ccc2O1`, the compound was called inactive.

Turning to `Cc1ccc(S(=O)(=O)Nc2ccc3c(c2)C(=O)N([C@@H](C)CO)C[C@@H](C)[C@H](CN(C)Cc2ccc(Cl)c(Cl)c2)OCCCC[C@@H](C)O3)cc1`, the compound was called inactive.

Regarding `CN1c2ccc(-c3ccc(C#N)cc3)cc2[C@@H]2[C@@H](CCN2C(=O)NC2CCCCC2)[C@@H]1CO`, the compound was classed as inactive.

With `C[C@H]1CCCCO[C@H](CN(C)C(=O)Nc2ccc(C(F)(F)F)cc2)[C@@H](C)CN([C@@H](C)CO)C(=O)c2cc(NC(=O)c3ccncc3)ccc2O1`, the call was inactive.

On to `COc1ccccc1S(=O)(=O)N(C)C[C@@H]1Oc2cc(C#CCC3CCCC3)ccc2S(=O)(=O)N([C@@H](C)CO)C[C@@H]1C`, for which the compound was called inactive.

In the case of `C[C@@H]1CN([C@H](C)CO)C(=O)c2cc(NC(=O)Nc3ccc(F)cc3)ccc2O[C@@H](C)CCCCO[C@H]1CN(C)C(=O)Nc1ccc(F)cc1`, the compound was classed as inactive.

As for `Cc1ccc(S(=O)(=O)N(C)C[C@H]2Oc3ccc(NC(=O)Nc4ccc(C(F)(F)F)cc4)cc3CC(=O)N([C@H](C)CO)C[C@@H]2C)cc1`, the compound was called inactive.

As for `CCCN(C)C[C@H]1OCCCC[C@@H](C)Oc2ccc(NC(=O)c3ccccc3)cc2C(=O)N([C@H](C)CO)C[C@H]1C`, the outcome was inactive.

As to `C[C@@H]1CN([C@H](C)CO)S(=O)(=O)c2ccc(C#Cc3ccncc3)cc2O[C@H]1CN(C)C(=O)Nc1ccc2c(c1)OCO2`, the call was inactive.

For the compound `C[C@@H]1CN([C@H](C)CO)C(=O)c2cc(NC(=O)Nc3ccc(C(F)(F)F)cc3)ccc2O[C@@H](C)CCCCO[C@H]1CN(C)Cc1ccc(Cl)c(Cl)c1`, the compound was called inactive.

Turning to `C[C@H](CO)N1C[C@H](C)[C@H](CN(C)C(=O)NC2CCCCC2)OCCCC[C@H](C)Oc2ccc(NC(=O)Nc3ccc(C(F)(F)F)cc3)cc2C1=O`, the outcome was inactive.

Turning to `C[C@@H]1CN([C@H](C)CO)C(=O)Cc2cc(NC(=O)Nc3ccc(F)cc3)ccc2O[C@@H]1CN(C)Cc1ccc(Cl)c(Cl)c1`, the outcome was inactive.

`C[C@@H]1CN([C@@H](C)CO)C(=O)c2ccccc2-c2ccccc2CO[C@H]1CN(C)Cc1ccccc1C(F)(F)F`: the outcome was inactive.

Take `Cc1ccc(S(=O)(=O)Nc2ccc3c(c2)C(=O)N([C@@H](C)CO)C[C@H](C)[C@@H](CN(C)C(=O)Nc2ccc(C(F)(F)F)cc2)OCCCC[C@H](C)O3)cc1`: the compound was classed as inactive.

As for `Cc1ccc(S(=O)(=O)N(C)C[C@@H]2Oc3c(NC(=O)c4ccc(-c5nccs5)cc4)cccc3C(=O)N([C@@H](C)CO)C[C@@H]2C)cc1`, the compound was called inactive.

Take `C[C@@H]1CN([C@H](C)CO)C(=O)Cc2cc(NC(=O)Cc3ccccc3)ccc2O[C@@H]1CN(C)Cc1ccc(C(F)(F)F)cc1`: the result was inactive.
